Experimental data reported in PubChem BioAssay AID504332 (National Center for Advancing Translational Sciences (NCATS), 2011).
Screen size: about 350,000 compounds; about 31,000 (8.9%) were called active. Not shown: some 15% with an inconclusive outcome. Calls follow the shape of the dose curve; as a rule, active = well fitted inhibition curve with a large enough effect; inconclusive = small, poorly fitted or top-dose-only effect; inactive = no such curve, though single readings can be large or run the other way. The entries come from a sample that favours actives as a whole. Where a call stands in place of a potency, no number is given.
Also: nearly all actives have a fitted effect of over 75% in size.
Potency is read from the fitted curve at half-maximal effect.

These molecules were tested against Histone-lysine N-methyltransferase EHMT2 (Homo sapiens) (UniProt Q96KQ7) (assay: qHTS Assay for Inhibitors of Histone Lysine Methyltransferase G9a). Conditions: G9a H3K9 monomethylation, AlphaScreen, 2 h; series mostly up to 59 µM.
Sequence of Histone-lysine N-methyltransferase EHMT2 (Homo sapiens) (Q96KQ7 913-1193 limits assumed): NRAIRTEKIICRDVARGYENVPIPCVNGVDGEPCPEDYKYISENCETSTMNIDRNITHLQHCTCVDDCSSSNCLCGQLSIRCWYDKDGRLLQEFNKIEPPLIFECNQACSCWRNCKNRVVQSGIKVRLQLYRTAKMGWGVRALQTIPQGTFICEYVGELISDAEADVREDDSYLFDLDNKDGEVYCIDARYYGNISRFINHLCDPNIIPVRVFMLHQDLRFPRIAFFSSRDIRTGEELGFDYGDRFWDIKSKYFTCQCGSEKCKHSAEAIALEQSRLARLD
Summary of the method: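 G9a (20 nM) preincubated 15 min RT with compounds, then 500 nM biotinylated H3K9 peptide and 20 uM SAM added; 2 h RT reaction. Monomethyl-H3K9 product detected by AlphaScreen with anti-H3K9me1 antibody, streptavidin donor and anti-rabbit IgG acceptor beads.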
For O=C(C1CCC(=O)N(C2CC2)C1)N1CCN(c2ccc(Cl)cc2)CC1 (centres undefined), the Potency was “inactive”. For COc1ccc(OC)c(-c2csc(-c3c(N)c(C(=O)c4ccccc4)n4ccccc34)n2)c1, the Potency was “inactive”. For CN(NS(=O)(=O)c1cccs1)c1ncc(C(F)(F)F)cc1Cl, the activity, negative = inhibition was 61.6% [at 102 µM] (inactive). For COc1ccc(C(=O)NCC2CCCN2S(=O)(=O)c2cccs2)cc1OC (centres undefined), the Potency was “inactive”. In the case of C=CS(=O)c1sc(Cl)c(N2CCOCC2)c1[N+](=O)[O-] (centres undefined), the Potency is reported as 1.58 µM (active). In the case of c1cncc(-c2nc(N3CCNCC3)c3ccccc3n2)c1, the activity, negative = inhibition is reported as 8.14% [at 0.501 µM] (inactive). In the case of O=C(CSc1nccn1C1CCCC1)Nc1cc(C(F)(F)F)ccc1Cl, the Potency is reported as 12.6 µM (active). In the case of O=C1C=C(c2cc(C(F)(F)F)cc(C(F)(F)F)c2)C[C@@H](c2ccc3c(c2)OCO3)C1, the activity, negative = inhibition is reported as 10.2% [at 0.501 µM] (inactive). CCOC(=O)c1ccc(NC(=O)c2ncn(-c3ccccc3)n2)cc1 was tested, and the Potency was “inactive”. For COC(=O)c1nc(NC(=O)c2ccc(F)cc2)n[nH]1, the Potency was 35.5 µM (active). For Cc1cccc(Nc2cc(C)nc(-n3nc(C)cc3C)n2)c1, the Potency was “inactive”. With Cc1nnc(NCc2ccccc2)c2c1nnn2Cc1ccc(F)cc1 the Potency was “inactive”. In the case of COc1ccccc1N1CCN(C(=O)C2CCN(S(=O)(=O)c3c(C)noc3/C=C/c3ccc(C)cc3)CC2)CC1, the Potency is reported as “inactive”. With Cc1cccc(N2C(=O)SC(N(CC(=O)O)c3cccc(C)c3)C2=O)c1 (centres undefined) the Potency was “inactive”. COc1cc(C(=O)N2CCC(c3ccncc3)CC2)cc(OC)c1OC was tested, and the Potency was “inactive”. For CCOc1ccc(C(=O)Nc2ccc3nc4c(c(Nc5ccccc5OC)c3c2)CCCC4)cc1, the Potency was “inactive”. For CCNC(=O)CC1C(=O)N(c2ccc(F)cc2)C(=O)N1Cc1ccc(C)cc1 (centres undefined), the Potency was “inactive”. COc1ccc(S(=O)(=O)NCc2cccn2Cc2cccc(C)c2)cc1Cl was tested, and the Potency was “inactive”. With COc1ccc(Cn2cc(C(=O)c3ccc(C)cc3)c(=O)c3cc(OC)c(OC)cc32)cc1 the Potency was “inactive”. For O=C(N[C@@H](Cc1ccccc1)C(=O)OCc1ccccc1)c1nc[nH]c1C(=O)N[C@@H](Cc1ccccc1)C(=O)OCc1ccccc1, the Potency was “inactive”. In the case of COc1ccccc1OCCNCC(O)COc1cccc2[nH]c3ccccc3c12 (centres undefined), the Potency is reported as “inactive”. For Cc1cccc(C)c1N1CCN(S(=O)(=O)N2CCOCC2)CC1, the Potency was 39.8 µM (active). With COc1ccccc1NC(=O)/C=C/C(=O)O the Potency was “inactive”. With CCC1OC(c2ccc([N+](=O)[O-])cc2)=Nc2ccccc21 (centres undefined) the Potency was 44.7 µM (active). For Cc1c(NC(=O)Nc2ccccc2)cccc1[N+](=O)[O-], the Potency was “inactive”. With COc1cccc(C(=O)Nc2nnc(S(=O)(=O)N3CCCCC3)s2)c1 the Potency was “inactive”. For Cc1ccc2c(=O)cc(C(=O)Nc3sc4c(c3C(=O)NCc3cccnc3)CCCC4)oc2c1, the Potency was “inactive”. In the case of COc1cccc(CNC(=O)CCCC(=O)Nc2cccc([N+](=O)[O-])c2)c1, the Potency is reported as “inactive”. Oc1ccccc1-c1cc(-c2ccc(Cl)cc2)n[nH]1 was tested, and the Potency was “inactive”. For Cn1c(C(=O)NCCCN2CCN(c3cccc(Cl)c3)CC2)cc2c(=O)n(C)c3ccccc3c21, the Potency was 7.94 µM (active). In the case of CC(NC(=O)Nc1cccc([N+](=O)[O-])c1)c1ccc2c(c1)OCO2 (centres undefined), the Potency is reported as “inactive”. In the case of Nc1ccc(-c2nnc(-c3ccccc3)o2)cc1, the Potency is reported as “inactive”. For CCCNC(=O)C(CC)n1nc(CC)n2c(cc3oc(C)cc32)c1=O (centres undefined), the Potency was “inactive”. For Cc1cc(C)nc(SCC(=O)c2ccc(Cl)cc2)n1, the Potency was “inactive”. O=C(CSc1ncc(S(=O)(=O)c2ccc(Br)cc2)c(=O)[nH]1)Nc1ccc2c(c1)OCCO2 was tested, and the Potency was “inactive”. With O=C(O)CS/C(=C\c1ccc(F)cc1)c1nc2ccccc2s1 the Potency was “inactive”. For CCS(=O)(=O)c1ncc(N(Cc2ccc(F)cc2)Cc2ccco2)c(C(=O)Nc2cc(C)ccc2C)n1, the Potency was “inactive”. With COc1ccc2nc(Nc3nc(-c4ccncc4)cs3)sc2c1 the Potency was “inactive”. In the case of O=C(NCCS(=O)(=O)N1CCN(c2ccc(F)cc2)CC1)c1ccccc1Br, the Potency is reported as “inactive”. O=C(NCCN1CCOCC1)c1ccc(/C=C2\Sc3ccccc3N(Cc3ccc(F)cc3)C2=O)cc1 was tested, and the Potency was 28.2 µM (active). In the case of COc1cccc(OC)c1C(=O)Nc1nnc(C(C)C)s1, the activity, negative = inhibition is reported as -41.9% [at 102 µM] (inactive). O=C(NCCCN1CCCC1=O)C(=O)NCC1OCCN1S(=O)(=O)c1ccc(Br)cc1 (centres undefined) was tested, and the Potency was “inactive”. With COc1cc(/C=C(\C#N)c2nc3c(s2)CC(C)CC3)ccc1O (centres undefined) the Potency was 50.1 µM (active). C/C(=C/c1ccccc1)C(=O)N1CCN(c2ccccc2)CC1 was tested, and the Potency was “inactive”. CC(=O)NC(=S)Nc1ccc(NC(=S)NC(=O)c2ccc([N+](=O)[O-])cc2)cc1 was tested, and the Potency was “inactive”. CCOC(=O)C1(Cc2ccccc2C)CCCN(C(=O)c2ccc(COC)o2)C1 (centres undefined) was tested, and the Potency was “inactive”. In the case of COc1ccc(S(=O)(=O)N(C)CC(=O)N2CCCC2)cc1, the Potency is reported as “inactive”. With Cc1cccc(NC(=O)CSc2nc3c([nH]c4ccccc43)c(=O)n2-c2cc(C)cc(C)c2)c1 the Potency was “inactive”. With O=C(/C=C/c1c(Cl)cccc1Cl)NCc1ccccc1 the Potency was “inactive”. With Cc1cc(/C=C(/C#N)C(=O)Nc2ccc(Cl)cc2)c(C)n1-c1cccnc1 the Potency was “inactive”. In the case of O=C(CNC(=O)c1ccc(Br)o1)NCC1CCCO1 (centres undefined), the Potency is reported as “inactive”. O=C(COC(=O)c1ncc(Cl)c(Cl)c1Cl)NNC(=O)c1ccccc1 was tested, and the Potency was “inactive”. With C/C(=N\NC(=O)c1ccoc1C)c1ccccc1O the Potency was “inactive”. With Cc1ccnc(NS(=O)(=O)c2ccc(NC(=O)c3oc4ccccc4c3C)cc2)n1 the Potency was 25.1 µM (active). CCc1cccc(CC)c1NC(=O)Cn1c(=O)c(-c2cc(C)ccc2NC(C)=O)nc2ccccc21 was tested, and the Potency was “inactive”. In the case of COc1ccccc1C(=O)N1CCN=C1SCc1cccnc1, the activity, negative = inhibition is reported as 4.75% [at 12.7 µM] (inactive). With O=C(NC1CC1)c1ccc2c(c1)NC(=O)c1ccccc1S2 the Potency was “inactive”. In the case of Cc1cccc(-c2nc(CS(=O)CC(=O)NC(C)CCc3ccccc3)c(C)o2)c1 (centres undefined), the Potency is reported as “inactive”. Cc1ccc(N2C(=O)c3ccccc3C2(O)c2ncc[nH]2)cc1 (centres undefined) was tested, and the Potency was 7.08 µM (active). O=C1N/C(=C/c2cccn2-c2ccccc2)C(=O)N1c1cccc(Cl)c1 was tested, and the Potency was 1 µM (active). CC(C)Oc1ccc(/C=C(\NC(=O)/C=C/c2ccco2)C(=O)NCCc2nc3ccccc3[nH]2)cc1 was tested, and the Potency was 39.8 µM (active). In the case of COc1ccc([N+](=O)[O-])cc1NC(=O)C(C)OC(=O)C1c2ccccc2Oc2ccccc21 (centres undefined), the Potency is reported as “inactive”. In the case of CC1CN(C(=O)c2ccccc2NS(=O)(=O)c2cccc([N+](=O)[O-])c2)CC(C)O1 (centres undefined), the Potency is reported as “inactive”. In the case of O=C(NCCCn1ccnc1)c1ccccc1F, the activity, negative = inhibition is reported as 24.5% [at 102 µM] (inactive).
